Results reported in PubChem BioAssay (NCATS).
Records with an inconclusive call do not appear. Calls of active or inactive are those of the source. Unless noted, calls come from the whole dose curve.

Tests used:
[1] = AP1 Signaling Pathway (AID 357; active = well fitted curve in either direction with a large enough effect, not every such curve was filed as active;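 note: ME-180 reporter cells stimulated with EGF at its EC50 level; % is set by controls: 0 for no effect and ±100 for the full control effect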); settings: ME-180 AP-1-bla reporter, EGF-induced, beta-lactamase ratio, 5 h
How it was run: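 Cells are seeded overnight, exposed to compound titrations and an EC50 level of EGF for 5 hours at 37 °C, then loaded with CCF4 dye for 2.5 hours. Beta-lactamase activity under the AP-1 element is read as a blue/green ratio.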

[2] = target: Cytochrome P450 1A2 (Homo sapiens) (UniProt P05177); test: p450-cyp1a2 (AID 410); settings: recombinant CYP1A2, luciferin-ME demethylation, luminescence; series mostly up to 57 µM; note: potency is the fitted concentration of half-maximal effect;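 for activity change, negative = inhibition: -100% = full effect of reference inhibitor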
Sequence of Cytochrome P450 1A2 (Homo sapiens) (P05177 whole entry, looked up): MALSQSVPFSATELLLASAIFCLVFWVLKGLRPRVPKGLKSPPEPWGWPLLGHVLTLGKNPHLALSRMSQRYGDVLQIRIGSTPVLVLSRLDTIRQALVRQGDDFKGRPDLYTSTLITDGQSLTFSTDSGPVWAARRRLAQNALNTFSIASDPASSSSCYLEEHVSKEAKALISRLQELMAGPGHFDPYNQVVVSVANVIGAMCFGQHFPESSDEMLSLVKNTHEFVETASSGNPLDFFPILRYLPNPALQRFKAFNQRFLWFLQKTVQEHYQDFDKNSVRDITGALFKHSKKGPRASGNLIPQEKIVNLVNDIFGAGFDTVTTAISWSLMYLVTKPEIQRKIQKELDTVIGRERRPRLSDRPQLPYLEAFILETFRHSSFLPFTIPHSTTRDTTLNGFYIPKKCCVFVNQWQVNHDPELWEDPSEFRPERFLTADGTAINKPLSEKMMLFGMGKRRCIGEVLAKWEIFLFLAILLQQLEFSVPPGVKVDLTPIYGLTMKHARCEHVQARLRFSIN
How it was run: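 Read-out is luminescence from luciferin produced by CYP1A2 demethylation of Luciferin-ME (100uM, at Km). Detection reagent stopped the 60 min NADPH-dependent reaction; signals were normalized to 57 uM furafylline.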

[3] = Stat Signaling Pathway (AID 446; active = well fitted curve in either direction with a large enough effect, not every such curve was filed as active;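 note: ME-180 cervical cancer cells given 40 pM IL-6 alongside compound; SIE-controlled beta-lactamase reporter measured as 460/530 nm FRET emission ratio; % is set by controls: 0 for no effect and ±100 for the full control effect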); settings: ME-180 (cervical carcinoma) SIE beta-lactamase reporter, IL-6 stimulated, 5 h
How it was run: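 FRET read-out (405 nm excitation, 460/530 nm emission) of a beta-lactamase reporter under a STAT-inducible element in ME-180 cervical carcinoma cells. Cells with compound receive 40 pM IL-6 for 5 h. Values are normalised to AC90 stimulation and AC90 JAK-inhibitor controls.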

[4] = target: Glucocorticoid receptor (Homo sapiens) (UniProt P04150); test: GR-GFP Redistribution (AID 450;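 active = compounds whose dose series gives a full or clear partial fitted curve of increased nuclear translocation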; note: potency is the fitted concentration of half-maximal effect); settings: U2OS GR-GFP nuclear translocation, laser cytometry, 2 h
Sequence of Glucocorticoid receptor (Homo sapiens) (P04150 whole entry, looked up, the tested form may be a part): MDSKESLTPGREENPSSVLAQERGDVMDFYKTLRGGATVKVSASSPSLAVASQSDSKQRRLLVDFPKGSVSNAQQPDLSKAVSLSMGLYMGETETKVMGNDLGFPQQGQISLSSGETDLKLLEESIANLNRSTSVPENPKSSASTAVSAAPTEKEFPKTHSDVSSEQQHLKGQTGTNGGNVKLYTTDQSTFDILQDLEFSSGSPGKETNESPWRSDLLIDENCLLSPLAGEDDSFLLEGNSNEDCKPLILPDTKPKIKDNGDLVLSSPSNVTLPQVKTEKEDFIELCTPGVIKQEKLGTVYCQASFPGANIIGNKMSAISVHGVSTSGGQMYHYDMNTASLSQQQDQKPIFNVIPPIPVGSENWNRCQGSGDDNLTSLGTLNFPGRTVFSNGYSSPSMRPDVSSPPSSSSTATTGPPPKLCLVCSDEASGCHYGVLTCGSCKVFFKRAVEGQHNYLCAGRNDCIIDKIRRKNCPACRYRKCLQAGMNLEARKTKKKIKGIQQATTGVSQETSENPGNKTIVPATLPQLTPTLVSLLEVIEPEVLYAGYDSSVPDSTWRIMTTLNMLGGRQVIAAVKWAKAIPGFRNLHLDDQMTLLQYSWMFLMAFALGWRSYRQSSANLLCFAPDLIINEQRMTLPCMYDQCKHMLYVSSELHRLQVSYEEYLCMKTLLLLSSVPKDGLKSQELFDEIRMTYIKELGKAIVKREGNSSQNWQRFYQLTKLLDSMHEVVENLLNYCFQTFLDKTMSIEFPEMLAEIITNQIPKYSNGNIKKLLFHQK

[5] = target: Mitogen-activated protein kinase 10 (Mus musculus) (UniProt Q61831); test: JNK3 AlphaScreen Assay (AID 530; active = well fitted curve in either direction with a large enough effect, not every such curve was filed as active;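 note: kinase came from lysate of stimulated human HepG2 cells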; note: potency is the fitted concentration of half-maximal effect;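 for activity change, negative = inhibition: signal reports phosphorylation of biotinylated GST-cJun 1-79 at Ser73 with 10 µM ATP; % is set by controls: 0 for no effect and ±100 for the full control effect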); settings: JNK3 lysate, c-Jun phosphorylation; series mostly up to 57.1 µM
How it was run: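 HepG2 lysate (IL-1b/TNFa pre-activated) + biotin-GST-cJun 1-79 + anti-pSer73 cJun; cpd titration, 15 min RT; ATP 10 uM start; Tris pH 7.6, MgCl2, DTT, vanadate; beads in EDTA buffer; AlphaScreen.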

[6] = target: Glucocorticoid receptor (Homo sapiens) (UniProt P04150); test: GR-EFC Redistribution (AID 451); settings: CHO-K1 GR-EFC translocation, beta-gal luminescence, 2 h; note: potency is the fitted concentration of half-maximal effect
How it was run: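 CHO-K1 cells expressing nuclear EA and GR-ED fragments of b-gal; compounds titrated up to 46 uM final, 2 h at 37 C. GR nuclear translocation read as complemented b-gal luminescence after 1 h RT detection.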

[7] = Cell Viability - BJ (AID 421); settings: BJ fibroblast viability, qHTS;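 note: potency is the fitted concentration of half-maximal effect; cells exposed to compound for 40 hours at 37 °C before readout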
How it was run: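 Cytotoxicity as drop in intracellular ATP (CellTiter-Glo, 20 min RT) after 40 hr compound exposure of BJ fibroblasts at 37 °C. Titrations scaled between DMSO and 100 uM tamoxifen, Hill-fitted for AC50.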

[8] = Cell Viability - Jurkat (AID 426;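 active = dose-dependent loss of cell ATP signal giving a full or clear fitted curve, ranked by lower potency value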; note: potency is the fitted concentration of half-maximal effect); settings: qHTS
How it was run: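 Cytotoxicity was scored as loss of cellular ATP, measured by luciferase-based luminescence, in Jurkat clone E6-1 cells after 40 h compound treatment; tamoxifen and doxorubicin served as positive controls.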

[9] = Cell Viability - Hek293 (AID 427;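 active = compounds whose dose-response curve shows a full or clear partial loss of cell viability, called from curve shape rather than a numeric limit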;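 note: potency is the fitted concentration of half-maximal effect; cells exposed to compound for 40 hours at 37 °C before reading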); settings: qHTS
How it was run: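 Luminescent ATP content (CellTiter-Glo, 20 min at room temperature) was measured after a 40 hr, 37 °C compound exposure of HEK293 cells. AC50 values came from Hill-equation fits of qHTS concentration-response data normalized to DMSO and 100 uM tamoxifen.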

[10] = Cell Viability - HepG2 (AID 433); settings: qHTS;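 note: potency is the fitted concentration of half-maximal effect; potency for ATP loss meaning cytotoxicity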
How it was run: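 HepG2 cells, 1500 per well, treated 40 hr at 37 °C in complete medium; viability from intracellular ATP by CellTiter-Glo luminescence. Normalized to DMSO and 100 uM tamoxifen; AC50 from Hill fit of qHTS concentration-response.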

[11] = Cell Viability - MRC5 (AID 434); settings: MRC5 lung fibroblast viability, qHTS;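 note: potency is the fitted concentration of half-maximal effect; potency reflects cytotoxicity seen as loss of intracellular ATP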
How it was run: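 ATP luminescence read-out (CellTiter-Glo, 20 min RT) after 40 hr, 37 °C compound exposure of 1500 MRC5 cells/well. Data normalized to DMSO (basal) and 100 uM tamoxifen (100% inhibition); AC50 from standard Hill equation.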

[12] = Cell Viability - SK-N-SH (AID 435); settings: SK-N-SH neuroblastoma cell viability qHTS;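 note: potency is the fitted concentration of half-maximal effect; compound exposure lasted 40 h at 37 °C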
How it was run: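 SK-N-SH neuroblastoma cells (1500/well) treated 40 h at 37 °C in complete medium; viability read as cellular ATP by CellTiter-Glo luminescence. Normalized to DMSO and 100 uM tamoxifen; AC50 from Hill fits of qHTS concentration-response.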

[13] = Cell Viability - HUV-EC-C (AID 542; active = well fitted curve in the direction sought with a large enough effect; an effect the other way counts as inactive or inconclusive; note: nearly all actives have a fitted effect of over 35% in size; note: potency is the fitted concentration of half-maximal effect); settings: HUV-EC-C endothelial cell viability, qHTS; series mostly up to 92.2 µM
How it was run: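 Concentration-dependent ATP loss in HUV-EC-C cells is the measure. Exposure lasts 40 hr at 37 °C; luminescence follows CellTiter-Glo addition, and Hill fits give AC50.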

[14] = Cell Viability - N2a (AID 540; active = well fitted curve in the direction sought with a large enough effect; an effect the other way counts as inactive or inconclusive;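 note: plate controls were DMSO alone for no effect and tamoxifen control for full effect; nearly all actives have a fitted effect of over 45% in size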); settings: N2a mouse neuroblastoma cell viability; activity change, negative = cytotoxicity: at 92.2 µM (top of the series)
How it was run: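 In this qHTS cytotoxicity screen, ATP-dependent luciferase luminescence reports viable N2a cells after a 40 hr compound exposure in complete culture medium. Potencies are AC50 values from standard Hill equation fits.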

[15] = Cell Viability - NIH 3T3 (AID 541; active = well fitted curve in the direction sought with a large enough effect; an effect the other way counts as inactive or inconclusive; note: nearly all actives have a fitted effect of over 25% in size; note: potency is the fitted concentration of half-maximal effect;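 for activity change, negative = cytotoxicity: plate controls were DMSO alone for no effect and tamoxifen positive control for full effect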); settings: NIH 3T3 cell viability, qHTS; activity change, negative = cytotoxicity: at 92.2 µM (top of the series)
How it was run: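 In this cytotoxicity screen, acute toxicity is scored as an ATP drop measured by CellTiter-Glo in NIH 3T3 fibroblasts following a 40 hr, 37 °C incubation with compound.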

[16] = Cell Viability - H-4-II-E (AID 543; active = well fitted curve in the direction sought with a large enough effect; an effect the other way counts as inactive or inconclusive; note: nearly all actives have a fitted effect of over 35% in size; note: potency is the fitted concentration of half-maximal effect); settings: H-4-II-E rat hepatoma viability; series mostly up to 92.2 µM
How it was run: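 AC50 from Hill-modelled qHTS concentration-response curves. H-4-II-E rat hepatoma cells in complete medium, 40 hr exposure at 37 °C, viability by CellTiter-Glo ATP luminescence.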

[17] = Cell Viability - SH-SY5Y (AID 544; active = well fitted curve in the direction sought with a large enough effect; an effect the other way counts as inactive or inconclusive;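 note: 0% = DMSO alone and -100% = 100 µM tamoxifen; nearly all actives have a fitted effect of over 55% in size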); settings: SH-SY5Y neuroblastoma cell viability; viability change, negative = cytotoxic: at 92.2 µM (top of the series)
How it was run: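 Quantitative HTS in SH-SY5Y neuroblastoma cells, 40 hr treatment at 37 °C, ATP content by luciferase luminescence; AC50 from Hill fits.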

[18] = Cell Viability - Renal Proximal Tubule (AID 545; active = well fitted curve in the direction sought with a large enough effect; an effect the other way counts as inactive or inconclusive;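 note: 0% = DMSO only and -100% = 100 µM tamoxifen; nearly all actives have a fitted effect of over 40% in size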); settings: renal proximal tubule cells viability, primary cells of rat origin; activity change, negative = cytotoxicity: at 91.7 µM (top of the series)
How it was run: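 Rat renal proximal tubule primary cells, 1000/well, exposed to compounds for 40 hr at 37 °C in complete medium; cellular ATP read by CellTiter-Glo luminescence. AC50 from concentration-response fitted with standard Hill equation.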

[19] = NFAT Signaling Pathway (AID 444; active = well fitted curve in either direction with a large enough effect, not every such curve was filed as active;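 note: carbachol stimulus at about its EC50 of 1 µM final; % is set by controls: 0 for no effect and ±100 for the full control effect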); settings: Jurkat NFAT-bla M1, carbachol, beta-lactamase ratio, 5 h; at 38 µM (top of the series) unless noted
How it was run: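 Jurkat cells with NFAT-driven β-lactamase reporter and co-expressed M1 receptor, stimulated with carbachol (final 1 uM, ~EC50), compound titration, 5 h at 37 °C. CCF4 loaded 1 h at RT; 460/530 nm ratio gave %activity and AC50.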

Fc1ccc(C(OCCCc2cnc[nH]2)c2ccc(F)cc2)cc1
active: Potency [2] 0.1 µM
inactive: activity change, negative = inhibition ([1]; at 38 µM (top of the series)) 26.5% | activity, negative = inhibition ([3]; at 38 µM (top of the series)) 27.8% | Potency [4] > 46 µM | Potency [5]

COc1ccccc1N1CCN(CCCCNS(=O)(=O)c2cccc3c(N(C)C)cccc23)CC1
inactive: activity change, negative = inhibition ([1]; at 38 µM (top of the series)) 1.98% | Potency [2] | activity, negative = inhibition ([3]; at 38 µM (top of the series)) -7.18% | Potency [4] > 46 µM | Potency [6] > 46 µM

Nc1nc2ccc([N+](=O)[O-])cc2s1
inactive: Potency [7] > 92 µM | Potency [8] > 92 µM | Potency [9] > 92 µM | Potency [10] > 92 µM | Potency [11] > 92 µM | Potency [12] > 92 µM | Potency [5] | Potency [13]

N=C1N=C(N)c2cc3ccccc3cc21
inactive: Potency [5]
active: Potency [7] 62.7 µM | Potency [8] 32.2 µM | Potency [10] 54.6 µM | Potency [12] 33.3 µM | activity change, negative = cytotoxicity [14] -112% | activity change, negative = cytotoxicity [15] -134% | Potency [13] 50.1 µM | Potency [16] 31.6 µM | viability change, negative = cytotoxic [17] -99% | activity change, negative = cytotoxicity [18] -85.8%

O=c1cc(-c2ccccc2)oc2ccccc12
inactive: Potency [7] > 92 µM | Potency [8] > 92 µM | Potency [9] > 92 µM | Potency [10] > 92 µM | Potency [11] > 92 µM | Potency [12] > 92 µM | Potency [5] | Potency [14] | Potency [13] | Potency [17]

Nc1ccc(O)c([N+](=O)[O-])c1
inactive: Potency [7] > 92 µM | Potency [8] 20.7 µM | Potency [9] > 92 µM | Potency [10] > 92 µM | Potency [11] > 92 µM | Potency [12] > 92 µM | Potency [5] | Potency [13] | Potency [16] | activity change, negative = cytotoxicity [18] 0.95%
active: Potency [15] 25.1 µM

CN1[C@@H](CC(=O)c2ccccc2)CCC[C@H]1C[C@H](O)c1ccccc1
inactive: activity change, negative = inhibition ([1]; at 17.2 µM (top of the series)) 1.25% | activity, negative = inhibition ([3]; at 17.2 µM (top of the series)) 5.71%

CCCCCCCCCCCCCCCCCC(=O)O
inactive: Potency [7] > 92 µM | Potency [8] > 92 µM | Potency [9] > 92 µM | Potency [10] > 92 µM | Potency [11] > 92 µM | Potency [12] > 92 µM | Potency [5] | Potency [14] | Potency [15] | Potency [13] | Potency [16] | Potency [17] | activity change, negative = cytotoxicity [18] -6.5%

C[C@@H](NC(=O)/C(C#N)=C/c1ccc(O)c(O)c1)c1ccccc1
inactive: Potency [4] > 46 µM | Potency [6] > 46 µM
active: Potency [2] 31.6 µM | Potency [5] 12.6 µM

N.N.O=C(O)C1(C(=O)O)CCC1.[Pt]
inactive: activity change, negative = inhibition ([1]; at 38 µM (top of the series)) -8.77% | activity change, negative = inhibition [19] 13.9% | Potency [5]

C[C@@H](CN1CCC(Cc2ccccc2)CC1)[C@@H](O)c1ccc(O)cc1
inactive: Potency [4] > 46 µM | Potency [5]

Cn1cc(C2=C(c3ccc(Cl)cc3Cl)C(=O)NC2=O)c2ccccc21
active: Potency [2] 3.16 µM
inactive: Potency [4] > 46 µM | Potency [6] > 46 µM | Potency [5]

N#C/C(=C\c1c[nH]c2ccccc12)C(=O)c1ccc(O)c(O)c1
inactive: activity change, negative = inhibition [19] 0.356% | activity, negative = inhibition ([3]; at 38 µM (top of the series)) -11% | Potency [4] > 46 µM | Potency [6] > 46 µM
active: Potency [2] 1.26 µM

O=C(O)/C=C\C(=O)O
inactive: Potency [7] > 92 µM | Potency [8] > 92 µM | Potency [9] > 92 µM | Potency [10] > 92 µM | Potency [11] > 92 µM | Potency [12] > 92 µM | Potency [5] | Potency [14] | Potency [15] | Potency [13] | Potency [16] | Potency [17] | activity change, negative = cytotoxicity [18] -6.17%

COC1=C(OC)C(=O)c2ccccc2C1=O
active: Potency [2] 3.98 µM
inactive: activity change, negative = inhibition [19] -8.88% | Potency [4] > 46 µM | Potency [6] > 46 µM

Ic1ccc(N2CCN(Cc3c[nH]c4ncccc34)CC2)cc1
inactive: activity change, negative = inhibition [19] 0.65% | activity, negative = inhibition ([3]; at 38 µM (top of the series)) -23% | Potency [4] > 46 µM | Potency [6] > 46 µM

S=c1[nH]c2ccccc2s1
active: activity change, negative = cytotoxicity [15] -146%
inactive: Potency [7] > 92 µM | Potency [8] > 92 µM | Potency [9] > 92 µM | Potency [10] > 92 µM | Potency [11] > 92 µM | Potency [12] > 92 µM | Potency [5] | Potency [14] | Potency [13] | Potency [16] | Potency [17] | activity change, negative = cytotoxicity [18] -20.5%

O=C(O)c1cc(O)c(O)c(O)c1
inactive: Potency [7] > 92 µM | Potency [10] > 92 µM | Potency [11] > 92 µM | Potency [5] | Potency [14] | Potency [13] | activity change, negative = cytotoxicity [18] -19.1%
active: activity change, negative = cytotoxicity [15] -98.1%

CC(C)NCC(O)COc1cccc2ccccc12 (configuration not stated)
inactive: Potency [7] > 92 µM | Potency [9] > 92 µM | Potency [10] > 92 µM | Potency [11] > 92 µM | Potency [12] > 92 µM | Potency [5] | Potency [14] | Potency [17]
active: Potency [16] 39.8 µM

N[C@@H](CC(=O)O)C(=O)O
inactive: Potency [4] > 46 µM

Nc1ccc([N+](=O)[O-])cc1O
active: Potency [15] 20 µM
inactive: Potency [7] > 92 µM | Potency [8] > 92 µM | Potency [9] > 92 µM | Potency [10] > 92 µM | Potency [11] > 92 µM | Potency [12] > 92 µM | Potency [5] | Potency [13] | Potency [16] | Potency [17] | activity change, negative = cytotoxicity [18] -10.2%
